The whole screen tested about 5,500 compounds, of which about 2,000 (36%) were called active. Roughly 18% stayed inconclusive and do not appear here. Rule as the data show it: active = normalized growth mostly below about 0.91 (no sharp cut-off); inconclusive = no clear call, values can overlap the other calls; inactive = mostly above about 0.92. The list shows a part of the results.
Assay: chemical genetic growth profiling, strain panel (AID 1159580);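 also: tested at 20 µM; growth read once vehicle control cultures reached saturation at 30 °C; 1 = growth at the plate median or of vehicle wells; lower values mean less growth of the strain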
Details: S. cerevisiae deletion strains, growth OD

Measured: normalized growth

CC(C)(O)C#Cc1ccc(/C=N\Nc2c(Cl)cc(Cl)cc2Cl)cc1
inactive: locus YAR019C, strain CDC15, stronger effect = lower value 0.982 | locus YBL105C, strain PKC1, stronger effect = lower value 0.982 | locus YBR135W, strain CKS1, stronger effect = lower value 0.962 | locus YBR136W, strain MEC1, stronger effect = lower value 0.979 | locus YBR160W, strain CDC28, stronger effect = lower value 0.969 | locus YDL017W, strain CDC7, stronger effect = lower value 0.982 | locus YDL028C, strain MPS1, stronger effect = lower value 0.973 | locus YDL101C, strain DUN1, stronger effect = lower value 0.986 | locus YDL108W, strain KIN28, stronger effect = lower value 0.968 | locus YDL132W, strain cdc53, stronger effect = lower value 0.969 | locus YDL214C, strain PRR2, stronger effect = lower value 0.881 | locus YDR052C, strain DBF4, stronger effect = lower value 0.978 | locus YDR054C, strain cdc34, stronger effect = lower value 0.963 | locus YDR226W, strain ADK1, stronger effect = lower value 0.978 | locus YDR477W, strain SNF1, stronger effect = lower value 0.773 | locus YER123W, strain YCK3, stronger effect = lower value 0.86 | locus YER133W, strain GLC7, stronger effect = lower value 0.862 | locus YFL009W, strain cdc4, stronger effect = lower value 0.975 | locus YFL029C, strain CAK1, stronger effect = lower value 0.973 | locus YFR003C, strain YPI1, stronger effect = lower value 0.978 | locus YFR019W, strain FAB1, stronger effect = lower value 0.848 | locus YFR028C, strain CDC14, stronger effect = lower value 0.976 | locus YGR040W, strain KSS1, stronger effect = lower value 0.833 | locus YGR052W, strain FMP48, stronger effect = lower value 0.769 | locus YGR092W, strain DBF2, stronger effect = lower value 0.746 | locus YHR079C, strain IRE1, stronger effect = lower value 0.668 | locus YHR205W, strain SCH9, stronger effect = lower value 0.832 | locus YIL147C, strain SLN1, stronger effect = lower value 0.973 | locus YJL157C, strain FAR1, stronger effect = lower value 0.886 | locus YJR016C, strain ILV3, stronger effect = lower value 0.973 | locus YJR066W, strain TOR1 (second series), stronger effect = lower value 0.86 | locus YJR066W, strain TOR1, stronger effect = lower value 0.728 | locus YKL048C, strain ELM1, stronger effect = lower value 0.93 | locus YKL067W, strain YNK1, stronger effect = lower value 0.893 | locus YKL101W, strain HSL1, stronger effect = lower value 0.765 | locus YKL193C, strain SDS22, stronger effect = lower value 0.974 | locus YKL203C, strain TOR2, stronger effect = lower value 0.838 | locus YML070W, strain DAK1, stronger effect = lower value 0.707 | locus YMR001C, strain CDC5, stronger effect = lower value 0.974 | locus YMR205C, strain PFK2 (second series), stronger effect = lower value 0.925 | locus YMR277W, strain FCP1, stronger effect = lower value 0.971 | locus YNL006W, strain LST8, stronger effect = lower value 0.984 | locus YNL020C, strain ARK1, stronger effect = lower value 0.758 | locus YNL161W, strain CBK1, stronger effect = lower value 0.98 | locus YNL183C, strain NPR1, stronger effect = lower value 0.728 | locus YNL207W, strain RIO2, stronger effect = lower value 0.981 | locus YNL222W, strain SSU72, stronger effect = lower value 0.979 | locus YNL307C, strain MCK1 (second series), stronger effect = lower value 0.768 | locus YOL078W, strain AVO1, stronger effect = lower value 0.978 | locus YOL136C, strain PFK27, stronger effect = lower value 0.904 | locus YOR061W, strain CKA2, stronger effect = lower value 0.73 | locus YOR119C, strain RIO1, stronger effect = lower value 1.03 | locus YOR231W, strain MKK1, stronger effect = lower value 0.708 | locus YOR329C, strain SCD5, stronger effect = lower value 0.983 | locus YPL031C, strain PHO85, stronger effect = lower value 0.709 | locus YPL153C, strain RAD53, stronger effect = lower value 0.85 | locus YPL204W, strain HRR25, stronger effect = lower value 0.839 | locus YPL209C, strain IPL1, stronger effect = lower value 0.979 | locus YPR025C, strain CCL1, stronger effect = lower value 0.972 | locus YPR106W, strain ISR1, stronger effect = lower value 0.977 | locus YPR111W, strain DBF20, stronger effect = lower value 0.962 | strain NNK1, stronger effect = lower value 0.972 | strain TSCII, stronger effect = lower value 0.977
active: locus YHR030C, strain SLT2, stronger effect = lower value 0.354 | locus YHR082C, strain KSP1, stronger effect = lower value 0.591 | locus YJL095W, strain BCK1, stronger effect = lower value 0.341 | locus YLR113W, strain HOG1, stronger effect = lower value 0.574 | locus YPL256C, strain CLN2, stronger effect = lower value 0.766

Source: PubChem BioAssay AID1159580 (chemical genetic matrix, 2015)
